Laboratory results reported in PubChem BioAssay (Tox21).
“And” between values parts separate entries of the source, which are not always exact repeats. Equal values may be shown once. Results filed as inconclusive are left out. The source made the active and inactive calls. Unless noted, calls come from the whole dose curve; as a rule, active = well fitted curve in the direction sought with a large enough effect in the repeat runs; inconclusive = weak or mixed curves; inactive = no such curve, though single readings can be large; an effect the other way counts as inactive or inconclusive.

Experiments:
[1] = qHTS assay to identify small molecule agonists of the hypoxia (HIF-1) signaling pathway - cell viability counter screen (AID 1224844; calls by dose curve; note: nearly all actives have a fitted effect of over 50% in size; note: potency is the fitted concentration of half-maximal effect)
In short: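 HRE-bla ME-180 cells, 2,000/well in 0.5% dialyzed FBS medium, treated 17 h at 37C with compounds. Viability read in the same wells as the bla reporter, by CellTiter-Glo luminescence after 30 min at room temperature.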

[2] = qHTS assay to identify small molecule agonists of H2AX (AID 1224845; active = well fitted activation curve with a large enough effect in the signal ratio in the repeat runs, not every such curve was filed as active; the % refers to the signal ratio; note: potency is the fitted concentration of half-maximal effect)
In short: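 Phospho-H2AX Ser139 measured by HTRF (ex 320 nm; em 665 and 620 nm) after 24 hr antibody incubation. Compounds, 15 concentrations, 0.76% DMSO, were applied to CHO-K1 cells for 3hr at 37C before lysis.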

[3] = qHTS assay to identify small molecule agonists of the hypoxia (HIF-1) signaling pathway (AID 1224846; active = well fitted activation curve with a large enough effect in the signal ratio in the repeat runs, not every such curve was filed as active; the % refers to the signal ratio)
In short: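 HRE-bla ME-180 beta-lactamase reporter cells in medium with 0.5% dialyzed FBS, pre-incubated 5 h then exposed to compounds 17 h at 37C, 5% CO2; reporter induction read with CCF4-AM FRET substrate.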

[4] = qHTS assay to identify small molecule agonists of H2AX - cell viability counter screen (AID 1224847; calls by dose curve; note: nearly all actives have a fitted effect of over 30% in size; note: potency is the fitted concentration of half-maximal effect;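 for activity change, negative = cytotoxicity: wild-type CHO-K1 cells; top concentration of the series differs between compounds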)
In short: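 Counter-screen for viability: CellTiter-Glo ATP luminescence read after 3 h compound treatment (15-point titration, 0.76% DMSO final) of CHO-K1 cells at 37C, with 30 min room-temperature reagent incubation.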

[5] = qHTS RealTime-Glo MT Cell Viability Assay in HepG2 cells - 24 hour (AID 1224867); note: nearly all actives have a fitted effect of over 50% in size; note: potency is the fitted concentration of half-maximal effect
In short: (§1)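 Luminescence read-out: viable HepG2 cells reduce a prosubstrate to a NanoLuc substrate, giving a signal proportional to live cell number. Reads taken at 0, 8, 16, 24, 32 and 40 h of compound exposure at 37 C.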

[6] = qHTS RealTime-Glo MT Cell Viability Assay in HEK293 cells - 32 hour (AID 1224868); note: nearly all actives have a fitted effect of over 50% in size; note: potency is the fitted concentration of half-maximal effect
In short: (§2)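 Nonlytic real-time viability readout: viable cells convert prosubstrate to NanoLuc substrate, giving luminescence proportional to live cell number. HEK293, 600 cells/well, compound added after 5 h, continuous culture at 37 C.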

[7] = A CellTox Green Cytotoxicity Assay to monitor cytotoxicity in HEK293 cells - 0 hour (AID 1224869); note: nearly all actives have a fitted effect of over 50% in size
In short: (§3)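 HEK293 cells, 600/well, were preincubated 5 hours and then exposed to compounds at 37 C for up to 40 hours. A cell-impermeant cyanine dye staining dead-cell DNA was read by fluorescence at 0, 8, 16, 24, 32 and 40 h time points.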

[8] = qHTS RealTime-Glo MT Cell Viability Assay in HepG2 cells - 40 hour (AID 1224870); note: nearly all actives have a fitted effect of over 50% in size; note: potency is the fitted concentration of half-maximal effect
In short: (§4)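 Real-time viability: cells seeded at 600 per well together with NanoLuc and cell-permeant prosubstrate, compounds added after 5 h incubation. Luminescence tracked at 0, 8, 16, 24, 32 and 40 h of exposure.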

[9] = qHTS RealTime-Glo MT Cell Viability Assay in HEK293 cells - 16 hour (AID 1224872); note: nearly all actives have a fitted effect of over 50% in size; note: potency is the fitted concentration of half-maximal effect; for activity change, negative = cytotoxicity: top concentration of the series differs between compounds
In short: as §2

[10] = qHTS RealTime-Glo MT Cell Viability Assay in HepG2 cells - 8 hour (AID 1224873); note: nearly all actives have a fitted effect of over 55% in size; note: potency is the fitted concentration of half-maximal effect
In short: as §4

[11] = qHTS RealTime-Glo MT Cell Viability Assay in HEK293 cells - 40 hour (AID 1224874); conditions: RealTime-Glo luminescence; max response: hits give low values; note: nearly all actives have a fitted effect of over 50% in size; note: potency is the fitted concentration of half-maximal effect
In short: (§5)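 600 cells/well were plated with the nonlytic NanoLuc/prosubstrate reagent, pre-incubated 5 h, then given 23 nL of compound in DMSO. Incubation at 37 C for 40 h, with luminescence from viable-cell-reduced substrate read repeatedly from 0 h.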

[12] = A CellTox Green Cytotoxicity Assay to monitor cytotoxicity in HepG2 cells - 16 hour (AID 1224876); note: nearly all actives have a fitted effect of over 45% in size; note: potency is the fitted concentration of half-maximal effect
In short: (§6)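 HepG2 cells, 600/well, preincubated 5 h with CellTox Green dye, then exposed to Tox21 compounds in DMSO at 37 C for up to 40 h. Dead-cell DNA fluorescence read at the indicated time point.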

[13] = qHTS RealTime-Glo MT Cell Viability Assay in HepG2 cells - 32 hour (AID 1224877); note: nearly all actives have a fitted effect of over 55% in size; note: potency is the fitted concentration of half-maximal effect
In short: as §1

[14] = A CellTox Green Cytotoxicity Assay to monitor cytotoxicity in HepG2 cells - 24 hour (AID 1224878); note: nearly all actives have a fitted effect of over 45% in size; note: potency is the fitted concentration of half-maximal effect
In short: as §6

[15] = qHTS RealTime-Glo MT Cell Viability Assay in HEK293 cells - 0 hour (AID 1224880); note: top concentration of the series differs between compounds; nearly all actives have a fitted effect of over 45% in size
In short: as §5

[16] = A CellTox Green Cytotoxicity Assay to monitor cytotoxicity in HEK293 cells - 40 hour (AID 1224871); note: nearly all actives have a fitted effect of over 45% in size; note: potency is the fitted concentration of half-maximal effect
In short: as §3

[17] = A CellTox Green Cytotoxicity Assay to monitor cytotoxicity in HEK293 cells - 24 hour (AID 1224875); note: nearly all actives have a fitted effect of over 45% in size; note: potency is the fitted concentration of half-maximal effect
In short: as §3

[18] = A CellTox Green Cytotoxicity Assay to monitor cytotoxicity in HepG2 cells - 40 hour (AID 1224879); note: nearly all actives have a fitted effect of over 40% in size; note: potency is the fitted concentration of half-maximal effect
In short: as §6

[19] = qHTS assay to identify small molecule antagonists of the estrogen related receptor (ERR) signaling pathway from Tox21 library (AID 1224848); note: nearly all actives have a fitted effect of over 50% in size; note: potency is the fitted concentration of half-maximal effect
In short: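 Reading was by luminescence 30 min after ONE-Glo addition. Before that, ERR cells at 2,000 per well had rested 6 h at 37 C/5% CO2 and then received pin-tooled compounds in DMSO for 18 h at 37 C.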

[20] = qHTS assay to identify small molecule agonists of the estrogen related receptor (ERR) signaling pathway from Tox21 library (AID 1224849; calls by dose curve; note: nearly all actives have a fitted effect of over 15% in size); conditions: ERR reporter cell line, ONE-Glo luciferase, 18 h; at 92.4 µM (top of the series) unless noted
In short: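 ERR reporter cells (NTP line) pre-incubated 6 hours at 37 C, then exposed to compounds for 18 hours at 37 C. ONE-Glo luciferase luminescence was read after 30 minutes at room temperature.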
% is set by controls: 0 for no effect and ±100 for the full control effect.

CC(C)OC(=O)c1cc2c(OCC(O)CNC(C)(C)C)cccc2[nH]1 (configuration not stated)
inactive: Potency [1] | Potency [2] | Potency [3] | Potency [4] | Potency [5] | Potency [7] | Potency [8] | Potency [10] | Potency [12] | Potency [13] | Potency [14] | Potency [15]
active: Potency [6] 9.52 µM | Potency [9] 4.77 µM | Potency [11] 9.52 µM

CC(C)(C)C(=O)OCOC(=O)C1N2C(=O)CC2S(=O)(=O)C1(C)C (configuration not stated)
inactive: Potency [1] | Potency [2] | Potency [3] | Potency [4] | Potency [5] | Potency [6] | Potency [7] | Potency [8] | Potency [16] | Potency [9] | Potency [10] | max response [11] 5.75% | Potency [17] | Potency [13] | Potency [18] | Potency [15]

CCCCCCCC(=O)[O-].CCCCCCCC(=O)[O-].[Zn+2]
inactive: Potency [1] | Potency [2] | Potency [3] | Potency [4] | Potency [5] | Potency [6] | Potency [7] | Potency [8] | Potency [16] | Potency [9] | Potency [10] | max response [11] 9.04% | Potency [17] | Potency [13] | Potency [14] | Potency [18] | Potency [15]

CCC(C)(C)C1CCCCC1OC(C)=O (configuration not stated)
inactive: Potency [1] | Potency [2] | Potency [3] | Potency [4] | Potency [19] | activity change, positive = activation [20] -0.855% | Potency [5] | Potency [6] | Potency [7] | Potency [8] | Potency [16] | Potency [9] | Potency [10] | max response [11] 6.6% | Potency [17] | Potency [12] | Potency [18] | Potency [15]

O=C(O)c1c(Cl)cccc1Cl
inactive: Potency [1] | Potency [2] | Potency [3] | Potency [4] | Potency [5] | Potency [6] | Potency [7] | Potency [8] | Potency [16] | Potency [9] | Potency [10] | max response [11] 1.14% | Potency [17] | Potency [13] | Potency [18] | Potency [15]

Cc1cc(O)c(Cl)c(C)c1Cl
active: Potency [4] 101 µM | Potency [14] 54.9 µM | Potency [18] 49 µM
inactive: Potency [1] | Potency [2] | Potency [3] | Potency [19] | Potency [5] | Potency [6] | Potency [7] | Potency [8] | Potency [9] | max response [11] -27.6% | Potency [15]

CC(C)(C)c1ccc(C(=O)O)cc1
inactive: Potency [1] | Potency [2] | Potency [3] | Potency [4] | Potency [5] | Potency [6] | Potency [7] | Potency [8] | Potency [16] | Potency [9] | Potency [10] | max response [11] -13.2% | Potency [17] | Potency [12] | Potency [13] | Potency [18] | Potency [15]

CO[Si](CCCNc1ccccc1)(OC)OC
inactive: Potency [1] | Potency [2] | Potency [3] | Potency [4] | Potency [5] | Potency [6] | Potency [7] | Potency [8] | Potency [16] | Potency [9] | Potency [10] | max response [11] 16.6% | Potency [17] | Potency [12] | Potency [14] | Potency [18] | Potency [15]

CCCCCCCCCCC=O
inactive: Potency [1] | Potency [2] | Potency [3] | Potency [4] | Potency [19] | activity change, positive = activation [20] 0.203% | Potency [5] | Potency [6] | Potency [7] | Potency [8] | Potency [16] | Potency [9] | Potency [10] | max response [11] 2.14% | Potency [17] | Potency [12] | Potency [13] | Potency [14] | Potency [18] | Potency [15]

Cc1cc(N)c(S(=O)(=O)O)cc1Cl
inactive: Potency [1] | Potency [2] | Potency [3] | Potency [4] | Potency [19] | activity change, positive = activation [20] 5.22% | Potency [5] | Potency [6] | Potency [7] | Potency [8] | Potency [16] | Potency [9] | Potency [10] | max response [11] 1.42% | Potency [17] | Potency [12] | Potency [13] | Potency [14] | Potency [18] | Potency [15]

O=C(c1ccc(O)cc1O)c1ccc(O)cc1O
inactive: Potency [1] | Potency [2] | Potency [3] | Potency [5] | Potency [6] | Potency [7] | Potency [8] | Potency [16] | Potency [9] | Potency [10] | max response [11] -12.9% and -13.9% | Potency [17] | Potency [12] | Potency [13] | Potency [14] | Potency [18] | Potency [15]

C[n+]1cc2c3c(ccc2c2ccc4cc5c(cc4c21)OCO5)OCO3
inactive: activity change, positive = activation [20] -68.3% [at 19 µM] | cytotoxicity [7] -9.5% [at 15.8 µM] | activity change, negative = cytotoxicity [15] -2.48% [at 15.8 µM]
active: Potency [1] 2.61 µM | Potency [2] 0.956 µM | Potency [4] 0.852 µM | Potency [19] 2.91 µM | Potency [5] 0.827 µM | Potency [6] 0.522 µM | Potency [8] 1.04 µM | Potency [16] 0.465 µM | Potency [9] 0.585 µM | Potency [10] 0.737 µM | Potency [11] 0.585 µM | Potency [17] 0.737 µM | Potency [12] 0.585 µM | Potency [13] 0.928 µM | Potency [14] 0.522 µM | Potency [18] 0.657 µM

CCCCCCCCCCCCCCCS(=O)(=O)Oc1ccccc1
inactive: Potency [1] | Potency [2] | Potency [3] | Potency [4] | Potency [5] | Potency [7] | Potency [8] | Potency [16] | Potency [10] | max response [11] -18% | Potency [17] | Potency [12] | Potency [13] | Potency [14] | Potency [18] | Potency [15]
